Source: PubChem
A selection: hits, their analogues and other compounds. The true share with any hit is near 2.3%.
ELG1 DNA repair – blocks ELG1-dependent DNA repair in HEK293T cells; HEK293T ELG1-luciferase reporter, luminescence, 16 h; DNA damage induced by 5-fluorouridine; Potency, µM (titrated, usually from 46.1 µM), for inactives: at the highest dose activity change, negative = inhibition, actives largely listed as inhibitors; hit rate 2.3% among 330,000; AID 504467; also: potency is read from the fitted curve at half-maximal effect; % is scaled to controls: 0 for no effect and ±100 for the full control effect; nearly all actives have a fitted effect of over 55% in size
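Step one: seed 2,000 cells per well. Step two: pin-transfer compound or DMSO alongside 5-fluorouridine. Step three: incubate 16 hr, 37 °C, 5% CO2. Step four: add ONE-Glo, wait 30 min, read luminescence.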
TRPV1 agonist – activates the human vanilloid receptor TRPV1; Q8NER1; TRPV1-expressing cells, Fluo-8 calcium influx, agonist mode; activation, % at 8.33 µM; hit rate 0.19% among 320,000; in the data active = activation above about 80%; inconclusive = between about 30% and that limit; also: 0% is about no effect
Target sequence (Q8NER1 whole entry, looked up): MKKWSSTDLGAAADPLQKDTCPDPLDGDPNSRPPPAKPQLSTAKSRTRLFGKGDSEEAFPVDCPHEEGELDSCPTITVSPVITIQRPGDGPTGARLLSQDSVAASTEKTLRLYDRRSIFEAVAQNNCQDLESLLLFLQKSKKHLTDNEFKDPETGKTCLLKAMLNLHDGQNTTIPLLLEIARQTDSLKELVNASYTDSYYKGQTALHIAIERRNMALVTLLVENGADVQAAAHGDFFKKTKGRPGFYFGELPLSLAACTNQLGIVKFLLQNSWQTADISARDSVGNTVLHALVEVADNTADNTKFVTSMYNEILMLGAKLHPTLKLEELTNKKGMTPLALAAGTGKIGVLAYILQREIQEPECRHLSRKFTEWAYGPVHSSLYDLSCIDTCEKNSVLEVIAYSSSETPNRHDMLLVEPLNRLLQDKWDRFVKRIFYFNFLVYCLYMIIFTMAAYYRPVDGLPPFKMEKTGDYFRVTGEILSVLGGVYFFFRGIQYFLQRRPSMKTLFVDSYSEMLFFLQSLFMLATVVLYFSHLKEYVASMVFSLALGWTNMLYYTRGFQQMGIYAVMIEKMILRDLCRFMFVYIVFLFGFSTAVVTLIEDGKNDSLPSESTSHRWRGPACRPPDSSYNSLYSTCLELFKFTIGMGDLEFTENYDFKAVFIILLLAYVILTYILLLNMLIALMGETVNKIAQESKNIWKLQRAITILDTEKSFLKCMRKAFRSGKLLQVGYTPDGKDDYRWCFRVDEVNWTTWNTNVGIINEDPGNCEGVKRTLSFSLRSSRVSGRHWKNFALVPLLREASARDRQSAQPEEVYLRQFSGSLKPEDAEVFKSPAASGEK
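Fluo-8 calcium influx in TRPV1-expressing cells, kinetic read (ex 480/em 520 nm). Compound added and read 3 min for agonist activity, followed by capsaicin at EC20 final and 2 min further read for enhancement.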
Giardia kill – kills Giardia lamblia | Giardia lamblia trophozoite viability | activity change, % at 7.66 µM, hits read low | hit rate 0.15% among 340,000 | AID 540267; in the data active = activity change below about -80%; inconclusive = between about -30% and that limit;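 also: parasites exposed to compound for two days anaerobically before the ATP read; % is scaled to controls: 0 for no effect and ±100 for the full control effect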
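Luminescent ATP signal served as the viability read-out, measured 15-30 min after adding ATP detection reagent to trophozoites that had been incubated with compounds for 48 hrs at 37 deg C anaerobically at 100 cells/well.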
FUS suppressor – rescues growth of FUS-expressing yeast; AID 1347120; Potency, µM (highest dose often 76.6 µM), actives largely listed as activators; S. cerevisiae FUS-expressing, growth rescue, OD600, 24 h; hit rate 0.24% among 390,000;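 also: potency is read from the fitted curve at half-maximal effect; plate controls were DMSO vehicle for no effect and reference control for full effect; nearly all actives have a fitted effect of over 55% in size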
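Absorbance at 600 nm, taken 24hr after compound addition, measured rescue of FUS-yeast growth at 30C. Induction used 2% galactose with seeding at OD 0.005. Controls: CP55940 from 92uM final, DMSO only.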
TRPV1 potentiator – human TRPV1 potentiation. Q8NER1. TRPV1-expressing cells, Fluo-8 calcium influx, capsaicin EC20 potentiation. potentiation, % at 8.33 µM. hit rate 0.02% among 320,000; in the data active = potentiation above about 80%; inconclusive = between about 30% and that limit; also: 0% is about no effect
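Cells expressing TRPV1 were dye-loaded with Fluo-8 and read kinetically: 10 s baseline, 3 min after compound (agonist portion), then 2 min after EC20 capsaicin (allosteric enhancer portion). Calcium-bound dye fluorescence at 480/520 nm.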
Numbers without * were called inactive. Unless noted, calls follow the shape of the dose curve; as a rule, active = well fitted curve in the direction sought with a large enough effect; inconclusive = small, poorly fitted or top-dose-only effect, or another doubt; inactive = no such curve, though single readings can be large; an effect the other way counts as inactive or inconclusive.

What do the screens show for `Cc1nc(N2CCCCC2)sc1C(=O)c1ccc(SCCO)c([N+](=O)[O-])c1`?
ELG1 DNA repair: 18.3µM*; TRPV1 agonist: 10.6; Giardia kill: -12.0; FUS suppressor: inactive; TRPV1 potentiator: -3.3

How did C=CCN1C(c2ccccc2)=CS/C1=C(\C#N)c1nnc2n1CCCCC2 do in these assays?
ELG1 DNA repair: 11.2µM*; TRPV1 agonist: -1.4; Giardia kill: 1.3; FUS suppressor: inactive; TRPV1 potentiator: 9.6

Results for Cc1cccnc1CN1CCN(C(=O)c2cc(COc3ccc4ncccc4c3)on2)CC1 ?
ELG1 DNA repair: inconclusive; TRPV1 agonist: 4.5; Giardia kill: 14.2; FUS suppressor: inactive; TRPV1 potentiator: -3.2

Results for Cn1c(=O)c(C(=O)COC(=O)c2cc(-c3ccco3)nc3ccccc23)c(N)n(CC2CC2)c1=O ?
ELG1 DNA repair: 6.51µM*; TRPV1 agonist: -2.3; TRPV1 potentiator: 19.0

How did N#CC1=C(N)NC(SCc2ccc(Br)cc2)=C(C#N)C12CCCCC2 do in these assays?
ELG1 DNA repair: inconclusive; TRPV1 agonist: 0.6; Giardia kill: 3.7; FUS suppressor: inactive; TRPV1 potentiator: 3.3

How did CCOC(=O)c1csc(NC(=O)c2ccc(S(=O)(=O)N(C)C)cc2)n1 do in these assays?
ELG1 DNA repair: 7.31µM*; TRPV1 agonist: 2.2; Giardia kill: 1.7; FUS suppressor: inactive; TRPV1 potentiator: 19.5

How did O=C(Nc1ccc(N2CCN(C(=O)c3ccccc3)CC2)cc1)c1cc2ccccc2o1 do in these assays?
ELG1 DNA repair: 9.2µM*; TRPV1 agonist: 5.7; Giardia kill: -19.2; FUS suppressor: inactive; TRPV1 potentiator: 18.3

Results for COc1cc2[nH]c(=O)n3nc(-c4ccccc4)nc3c2cc1OC ?
ELG1 DNA repair: 20.6µM*; TRPV1 agonist: -3.2; Giardia kill: 6.0; FUS suppressor: inactive; TRPV1 potentiator: 11.6

What do the screens show for `Cn1nnnc1Sc1ncnc2scc(-c3ccc([N+](=O)[O-])cc3)c12`?
ELG1 DNA repair: 7.3µM*; TRPV1 agonist: -3.4; Giardia kill: 0.4; FUS suppressor: inconclusive; TRPV1 potentiator: -7.6

Results for c1ccc2sc(-c3csc4c3CCNC4)nc2c1 ?
FUS suppressor: inactive

How did Cc1cccc(C(=O)NNC2=C(C(=O)C(F)(F)F)CCC2)c1O do in these assays?
ELG1 DNA repair: 20.6µM*; TRPV1 agonist: 1.6; Giardia kill: -10.4; FUS suppressor: inactive; TRPV1 potentiator: 1.4

Results for COCc1cc(C)[nH]c(=O)c1C(=O)NC12CC3CC(CC(C3)C1)C2 ?
ELG1 DNA repair: 18.3µM*; TRPV1 agonist: 8.9; Giardia kill: -2.7; FUS suppressor: inactive; TRPV1 potentiator: -3.6

How did COc1cc(C(=O)NC23CC4CC(CC(C4)C2)C3)cc(OC)c1OC do in these assays?
ELG1 DNA repair: 10.2%; TRPV1 agonist: 24.6; Giardia kill: -10.4; FUS suppressor: inactive; TRPV1 potentiator: -10.3

Results for COC(=O)C1=C(C)NC(C)=C(C(=O)OC)C1c1ccc(C)o1 ?
ELG1 DNA repair: 0.0%; TRPV1 agonist: 2.6; Giardia kill: 7.7; FUS suppressor: inactive; TRPV1 potentiator: 2.7

Results for O=C(c1cnn2c1NC(c1ccco1)CC2C(F)(F)F)N1CCN(c2cccc(Cl)c2)CC1 (stereo not drawn) ?
ELG1 DNA repair: 10.3µM*; TRPV1 agonist: 8.6; Giardia kill: -3.9; FUS suppressor: inactive; TRPV1 potentiator: 19.1

Results for Cc1nn2c(NCCN3CCOCC3)c3c(nc2c1-c1ccccc1)CCCC3 ?
ELG1 DNA repair: 16.4µM*; TRPV1 agonist: 26.0; Giardia kill: 15.3; FUS suppressor: inactive; TRPV1 potentiator: -11.7

Results for COc1ccc(CN2CCN(S(=O)(=O)c3ccc(F)cc3)CC2)cc1OC ?
ELG1 DNA repair: 13µM*; TRPV1 agonist: 16.6; Giardia kill: 7.0; FUS suppressor: inactive; TRPV1 potentiator: -25.0

How did COc1ccccc1CN(C)CC(=O)Nc1cccc2ccccc12 do in these assays?
ELG1 DNA repair: -8.3%; TRPV1 agonist: inconclusive; Giardia kill: inconclusive; FUS suppressor: inactive; TRPV1 potentiator: 17.6

Results for CCC1CCCCN1C(=O)CSc1nc2c([nH]c3ccccc32)c(=O)n1-c1cccc(OC)c1 (stereo not drawn) ?
FUS suppressor: inactive

How did Cc1cc(=O)n(CC(=O)NC(C)c2ccccc2)c2c1c(C)nn2C (stereo not drawn) do in these assays?
FUS suppressor: inactive

How did O=S1(=O)c2ccccc2N(Cc2cccc(F)c2)c2ccccc21 do in these assays?
FUS suppressor: inactive

Results for CCCCSCCCNC(=O)CS(=O)Cc1nc(-c2cccc(C)c2)oc1C (stereo not drawn) ?
ELG1 DNA repair: 16.4µM*; TRPV1 agonist: 24.6; Giardia kill: -12.5; FUS suppressor: inactive; TRPV1 potentiator: 1.7

Results for C=CC[C@@H](CC(=O)N[C@@H](CO)Cc1ccccc1)C(=O)N[C@@H](C)COC(=O)[C@@H](CC=C)Cc1ccc(F)cc1 ?
ELG1 DNA repair: -24.6%; Giardia kill: 11.0; FUS suppressor: 17.8µM*

Results for CCOC(=O)c1c(C)c(C(=O)NCc2ccc(Cl)cc2)c(C)n1CC ?
FUS suppressor: inactive

How did O=C(NCc1ccccc1Cl)C(=O)NCC(c1ccco1)S(=O)(=O)c1cccs1 (stereo not drawn) do in these assays?
FUS suppressor: inactive

How did CCOC(=O)c1c(C)[nH]c(C(=O)OCC(=O)N2c3ccccc3CC2C)c1C (stereo not drawn) do in these assays?
ELG1 DNA repair: inconclusive; TRPV1 agonist: 9.3; Giardia kill: 16.2; FUS suppressor: inactive; TRPV1 potentiator: -6.8

How did COc1ccc(OC)c(C2CC(c3c(-c4ccccc4)c4cc(Cl)ccc4[nH]c3=O)=NN2S(C)(=O)=O)c1 (stereo not drawn) do in these assays?
ELG1 DNA repair: 5.17µM*; TRPV1 agonist: -6.1; Giardia kill: -9.3; FUS suppressor: inactive; TRPV1 potentiator: 11.2

What do the screens show for `O=C(Nc1ccc(N2CCCCC2)cc1)c1ccc([N+](=O)[O-])o1`?
ELG1 DNA repair: inconclusive; TRPV1 agonist: inconclusive; Giardia kill: -85.1*; FUS suppressor: inactive; TRPV1 potentiator: 10.0

Results for COc1ccc(O)c(CNn2c(-c3ccc(Br)cc3)nc3ccccc3c2=O)c1 ?
ELG1 DNA repair: inconclusive; TRPV1 agonist: 6.4; Giardia kill: 22.1; FUS suppressor: inactive; TRPV1 potentiator: -3.6

How did CN(c1ccccc1)S(=O)(=O)c1cccc(NC(=O)c2cc(=O)c3ccccc3o2)c1 do in these assays?
ELG1 DNA repair: 14.6µM*; TRPV1 agonist: 19.6; Giardia kill: -6.8; FUS suppressor: inactive; TRPV1 potentiator: 2.6

What do the screens show for `O=C1Nc2ccccc2-c2nnnn2C1N1CCCCC1` (stereo not drawn)?
FUS suppressor: inactive

What do the screens show for `Cc1c(NC(=O)C(F)(F)F)ccc2nc3c(=O)n(C)c(=O)n(C)c3nc12`?
FUS suppressor: inactive
